The values below come from PubChem BioAssay AID1851 (National Center for Advancing Translational Sciences (NCATS), 2009).

Each structure is given as a SMILES string. Several values for one entry are separate records, joined by “and”; a condition that tells them apart may be missing. Equal values may be shown once. Screen size: about 16,000 compounds; about 5,800 (36%) were called active. Not shown: some 23% with an inconclusive outcome. The list shows a part of the results. A number with no mark means an inactive call. The call rests on the fitted dose curve; in most records, active means well fitted curve in the direction sought with a large enough effect; inconclusive means small, poorly fitted or top-dose-only effect, or effect the other way; inactive means no such curve, though single readings can be large or run the other way.

In general, AC50 refers to the midpoint of the concentration-response curve, whichever way the signal moves.
On the % scale 0 is the no-effect control and ±100 the full control effect.

Chain of Cytochrome P450 2C19 (Homo sapiens) (P33261 whole entry, looked up): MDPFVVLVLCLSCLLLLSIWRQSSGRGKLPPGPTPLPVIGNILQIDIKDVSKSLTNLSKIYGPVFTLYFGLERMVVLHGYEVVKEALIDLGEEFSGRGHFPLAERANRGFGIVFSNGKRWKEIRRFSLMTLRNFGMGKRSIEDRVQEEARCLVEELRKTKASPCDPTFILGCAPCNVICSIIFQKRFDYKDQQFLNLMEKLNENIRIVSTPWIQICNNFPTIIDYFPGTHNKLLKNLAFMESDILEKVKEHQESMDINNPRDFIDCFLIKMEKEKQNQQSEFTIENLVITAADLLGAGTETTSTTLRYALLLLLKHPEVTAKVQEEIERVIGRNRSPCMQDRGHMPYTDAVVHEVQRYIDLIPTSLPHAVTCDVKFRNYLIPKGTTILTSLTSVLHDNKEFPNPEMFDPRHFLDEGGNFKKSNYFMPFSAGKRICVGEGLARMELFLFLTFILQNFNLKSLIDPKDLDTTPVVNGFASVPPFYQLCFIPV

The experiment concerns the target Cytochrome P450 2C19 (Homo sapiens) (UniProt P33261). In words: Cytochrome panel assay with activity outcomes. The following applies: recombinant CYP, pro-luciferin dealkylation, luminescence, p450-cyp2c19; series mostly up to 57.1 µM; activity, negative = inhibition: at the top concentration.
As to `CC[C@@H]1OC(=O)[C@H](C)[C@H](O[C@@H]2C[C@](C)(OC)[C@H](O)[C@H](C)O2)[C@H](C)[C@H](O[C@@H]2O[C@@H](C)C[C@@H](N(C)C)[C@@H]2O)[C@](C)(O)C[C@H](C)C(=O)[C@H](C)[C@H](O)[C@]1(C)O`, the activity, negative = inhibition was 0.695% [at 25.6 µM].

In the case of `CCC(C)(C)c1ccc(Oc2cccc(C(=O)O)c2)cc1`, the activity, negative = inhibition was -38.4% [at 11.4 µM].

Regarding `CN1CCN(c2ncc3ncc(=O)n(Cc4cccs4)c3n2)CC1`, the “activity, negative = inhibition” value is -40.5%.

For `O=S1(=O)[C@H]([C@H]2CC3c4ccccc4C2c2ccccc23)[C@@H](N2CCCCC2)[C@@H]1c1ccccc1`, the AC50 was 2.51 µM (active). Turning to `O=c1[nH]n(-c2cccc3cccnc23)c(=O)c2ccccc12`, the half-maximal activity concentration (AC50) was 11.2 µM (active). For the compound `CC(C)NC(=O)N1CCC2(CC1)CCN(C(=O)c1ccco1)CC2`, the “activity, negative = inhibition” value is 18%.

For the compound `CCOC(=O)C1=C(CN2c3ccccc3CC2C)NC(=O)NC1c1ccccc1` (centres undefined), the AC50 was 7.08 µM (active).

Turning to `CC(C)(C)[Si](C)(C)c1c2c(nc3ccc(OCc4ccccc4)cc13)-c1cccc(=O)n1C2`, the “activity, negative = inhibition” value was -35.1%.

Take `CN(C)C(=O)c1ccc(-c2nccc(NCc3ccccc3)n2)cc1`: the “activity, negative = inhibition” value is -44.6%. In the case of `CCC(C)(C)n1nnnc1C(C(C)C)N(Cc1ccco1)Cc1cc2cc3c(cc2[nH]c1=O)OCO3` (centres undefined), the AC50 was 10 µM (active). As for `BrC(c1cccc2ccccc12)c1cccc2ccccc12`, the AC50 is 1.26 µM (active). For the compound `O=C(O)Cc1nn(Cc2ccc(Br)cc2F)c(=O)c2ccccc12`, the “activity, negative = inhibition” value is -24.3%. Regarding `CC(C)Oc1cccc(C(=O)NC(=S)N2CCN(c3ccc(C(F)(F)F)cc3[N+](=O)[O-])CC2)c1`, the AC50 was 8.91 µM (active). For the compound `CN(C)CCN(Cc1ccc(Cl)cc1)c1ccccn1`, the AC50 is 6.31 µM (active).

With `FC(F)(F)c1ccccc1-c1nccc(NCc2ccccc2)n1`, the AC50 was 6.31 µM (active). Consider `c1ccc(-c2nc3ccccn3c2NCc2ccc3c(c2)OCO3)cc1`, for which the AC50 was 0.316 µM (active). Take `COC(=O)C1=C(C)C(c2ccc(OC)cc2)NC(=S)N1` (centres undefined): the half-maximal activity concentration (AC50) was 14.1 µM (active). Regarding `Cc1ccc(C)c(C(=N)c2ccccc2Cc2ccccc2)c1`, the AC50 is 1 µM (active).

As to `NC(=O)C1(N2CCCCC2)CCN(C(=O)c2cccn3c(=O)c4cc(Cl)ccc4nc23)CC1`, the concentration at half-maximal activity (AC50) is 14.1 µM (active). As to `CNC(=S)N1N=C(c2ccc(OC)cc2)CC1c1ccc(N(C)C)cc1` (centres undefined), the AC50 is 3.16 µM (active). With `Cc1c(Cl)c([N+](=O)[O-])nn1Cc1ccc(C(=O)N/N=C\c2cc(Cl)ccc2O)o1`, the AC50 is 1.78 µM (active). For `COC(=O)[C@@H](NC(=O)Nc1ccc(C(C)=O)cc1)C(C)C`, the concentration at half-maximal activity (AC50) was 17.8 µM (active).

Turning to `C=CCN(CC=C)C(=S)Nc1ccccc1`, the “activity, negative = inhibition” value is -48.7%. Turning to `O=C1C2Sc3[nH]c(=O)sc3C(c3ccccc3)C2C(=O)N1c1ccccc1` (centres undefined), the AC50 is 2.24 µM (active). Take `CN(C)c1ncc2nc(-c3cc(F)cc(F)c3)c(=O)n(CCC#N)c2n1`: the “activity, negative = inhibition” value was 13.1%. On to `O=C(CCN1C(=O)S/C(=C\c2ccccc2)C1=O)Nc1ccc(S(=O)(=O)Nc2nccs2)cc1`, for which the AC50 is 5.01 µM (active). Regarding `CO[C@H]1COC(=O)C/C=C\[C@H](C)[C@@H](NS(=O)(=O)c2ccc(C)cc2)COC(=O)C/C=C\[C@@H]1C`, the activity, negative = inhibition was 1.28% [at 11.4 µM] and 16.7% [at 11.4 µM].

Regarding `CCNc1ncc2nc(-c3ccc(Cl)cc3)c(=O)n(C)c2n1`, the AC50 entry is “inactive”. Consider `O=C(Cc1ccc(Cl)cc1)NNC(=O)Nc1cccc2ccccc12`, for which the “activity, negative = inhibition” value was -29.4%. As to `COC(=O)C/C=C\[C@@H](C)[C@@H](/C=N\O[C@@H](C)CN1CCCc2nc(C)c(C)cc21)OC`, the “activity, negative = inhibition” value was -26.4% [at 11.4 µM]. As to `CN(C)c1ccc(-c2cc(Nc3ccc(F)cc3)ncn2)cc1`, the AC50 was 2 µM (active). For the compound `C[C@H](C(=O)c1ccncc1)c1ccccn1`, the activity, negative = inhibition was -37.2% [at 11.4 µM]. In the case of `CS(=O)(=O)Nc1cccc(-c2nc(NCc3cccs3)c3ccccc3n2)c1`, the AC50 is 10 µM (active). With `CCOC(=O)C1CCN(c2c(NCc3ccc(C(=O)NCCC(C)C)cc3)c(=O)c2=O)CC1`, the AC50 was 3.16 µM (active). Turning to `C[C@@H](C(=O)Nc1ccc2ccccc2c1)[C@H]1C[C@]1(C)[C@H](NS(=O)(=O)c1ccc2ccccc2c1)c1ccccc1`, the AC50 is 0.251 µM (active).

Consider `COc1ccc2[nH]cc(CCNc3ccnc(-c4ccc(N(C)C)cc4)n3)c2c1`, for which the AC50 is 6.31 µM (active). For the compound `O=C(NCc1ccccc1)c1ccc(Cl)cc1[N+](=O)[O-]`, the AC50 is 11.2 µM (active). Consider `Cc1cnc(CNc2ncnc3ccc(-c4ccccc4C)cc23)cn1`, for which the AC50 was 15.8 µM (active). In the case of `CCOc1cc(C#N)c(NC(=O)c2cccnc2)cc1OCC`, the “activity, negative = inhibition” value is -11.4%. In the case of `COc1ccc(O[C@H]2C=C[C@@H](c3ccccc3)O[C@@H]2CO/N=C(\C)CCN2CCCc3nc(C)c(C)cc32)cc1`, the AC50 is 0.398 µM (active).

On to `CC(C)N=c1cc2n(-c3ccc(Cl)cc3)c3ccccc3nc-2cc1Nc1ccc(Cl)cc1`, for which the activity, negative = inhibition is -25.3% [at 25.6 µM]. Consider `COCC(=O)N1CCC2(CCCN(c3cccc(-c4ccccc4)c3)C2)CC1`, for which the AC50 was 15.8 µM (active). For `CN(C)Cc1cc(C(C)(C)C)ccc1-c1ccc(C(C)(C)C)cc1CN(C)C`, the activity, negative = inhibition was 39.4% [at 11.4 µM].

Take `O=C1c2ccccc2-c2ccc(N(Cc3ccc(Br)cc3)Cc3ccc(Br)cc3)cc21`: the activity, negative = inhibition is -10.9% [at 11.4 µM]. As to `COc1ncc2nc(-c3cccs3)c(=O)n(Cc3ccc(F)cc3)c2n1`, the “activity, negative = inhibition” value is -15.9%.

For the compound `O=C(c1cccc(F)c1)N1CCC2(CC1)CCN(c1ccccc1)CC2`, the “activity, negative = inhibition” value was -28.2%. Regarding `COc1ccc(C(=O)NNC(=O)Cc2ccc(-c3ccccc3)cc2)cc1OC`, the “activity, negative = inhibition” value was -4.13%. Take `Cc1ccccc1S(=O)(=O)O[C@@H]1NS(=O)(=O)c2ccccc21`: the activity, negative = inhibition is 24% [at 11.4 µM]. As for `c1ccc2sc(SCCSc3nc4ccccc4s3)nc2c1`, the activity, negative = inhibition is 6.86% [at 11.4 µM].
